Key:
Assay in all cases: log2 ratio of Biotin-Ahx-Ub-VS probe labelling (fragment/DMSO); higher = less target engagement (more negative = stronger competition), active = hit call of the paper (q ≤ 0.05, log2 ratio ≤ -1)
Conditions in all cases: compound concentration: 200 uM; treatment time: 3 h
USP9X = USP9X (UniProt Q93008)
Method in brief: (§1)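 In triplicate, 495 µg of HEK293T lysate per sample was incubated with fragment at 200 µM or vehicle for 3 h. Biotin-Ahx-Ub-VS was then added to 0.5 µM final for 1 h, and labelled DUBs were captured with NeutrAvidin, digested with LysC and trypsin, and measured by diaPASEF LC-MS/MS. Data are average log2 fragment/vehicle ratios by unpaired t-test from global-median-normalised Spectronaut label-free quantities, restricted to proteins with ≥2 unique peptides.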

UniProt O00487 = molecular target: UniProt O00487
Sequence of UniProt O00487 (O00487 whole entry): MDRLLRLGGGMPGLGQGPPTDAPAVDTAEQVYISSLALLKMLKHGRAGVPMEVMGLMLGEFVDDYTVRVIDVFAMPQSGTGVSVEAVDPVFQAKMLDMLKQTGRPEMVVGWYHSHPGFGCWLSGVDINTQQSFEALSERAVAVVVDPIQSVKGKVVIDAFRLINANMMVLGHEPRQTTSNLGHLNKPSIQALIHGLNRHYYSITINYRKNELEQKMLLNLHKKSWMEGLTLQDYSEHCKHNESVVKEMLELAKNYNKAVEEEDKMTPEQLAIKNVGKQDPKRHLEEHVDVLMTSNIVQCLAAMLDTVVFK
Method in brief: as §1

UniProt O00507 = molecular target: UniProt O00507
Method in brief: as §1

UniProt P51784 = molecular target: UniProt P51784
Sequence of UniProt P51784 (P51784 whole entry): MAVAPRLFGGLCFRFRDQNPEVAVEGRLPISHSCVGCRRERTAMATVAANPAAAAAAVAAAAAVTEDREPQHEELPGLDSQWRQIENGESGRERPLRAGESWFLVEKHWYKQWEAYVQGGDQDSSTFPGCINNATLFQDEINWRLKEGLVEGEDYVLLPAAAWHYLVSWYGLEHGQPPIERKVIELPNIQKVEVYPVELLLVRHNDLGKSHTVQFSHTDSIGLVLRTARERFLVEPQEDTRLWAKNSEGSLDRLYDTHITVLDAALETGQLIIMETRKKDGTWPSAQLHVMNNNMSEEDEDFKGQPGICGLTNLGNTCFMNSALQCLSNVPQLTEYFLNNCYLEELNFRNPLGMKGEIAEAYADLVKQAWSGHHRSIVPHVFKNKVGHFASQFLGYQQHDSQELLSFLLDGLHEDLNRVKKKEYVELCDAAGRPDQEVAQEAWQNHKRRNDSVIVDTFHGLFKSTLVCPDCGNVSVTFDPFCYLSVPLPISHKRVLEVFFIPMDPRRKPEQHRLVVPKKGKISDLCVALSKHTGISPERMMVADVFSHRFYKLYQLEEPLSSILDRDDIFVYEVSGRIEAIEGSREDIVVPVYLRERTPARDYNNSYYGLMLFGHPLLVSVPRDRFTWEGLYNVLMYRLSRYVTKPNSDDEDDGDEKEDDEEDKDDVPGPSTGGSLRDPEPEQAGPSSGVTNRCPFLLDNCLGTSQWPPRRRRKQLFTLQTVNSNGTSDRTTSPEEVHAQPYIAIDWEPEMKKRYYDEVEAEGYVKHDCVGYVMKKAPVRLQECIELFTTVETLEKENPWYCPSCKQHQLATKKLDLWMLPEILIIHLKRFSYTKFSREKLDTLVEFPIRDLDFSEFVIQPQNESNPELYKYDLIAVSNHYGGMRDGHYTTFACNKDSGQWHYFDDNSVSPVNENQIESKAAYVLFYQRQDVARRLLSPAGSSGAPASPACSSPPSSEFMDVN
Method in brief: as §1

UniProt Q5T2D3 = molecular target: T1, UniProt Q5T2D3
T1 sequence (whole entry): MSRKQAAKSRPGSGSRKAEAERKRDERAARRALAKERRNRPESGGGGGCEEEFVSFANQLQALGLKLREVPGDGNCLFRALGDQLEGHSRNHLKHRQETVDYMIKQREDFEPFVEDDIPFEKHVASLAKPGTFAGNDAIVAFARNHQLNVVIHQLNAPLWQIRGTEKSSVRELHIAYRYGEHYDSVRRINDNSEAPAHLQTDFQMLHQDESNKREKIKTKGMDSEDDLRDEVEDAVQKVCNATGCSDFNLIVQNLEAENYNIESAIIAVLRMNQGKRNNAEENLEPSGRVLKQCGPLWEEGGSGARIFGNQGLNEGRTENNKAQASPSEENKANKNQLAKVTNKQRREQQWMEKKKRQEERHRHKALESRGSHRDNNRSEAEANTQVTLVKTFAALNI
Method in brief: as §1

UniProt Q8TE49 = molecular target: T2, UniProt Q8TE49
T2 sequence (whole entry): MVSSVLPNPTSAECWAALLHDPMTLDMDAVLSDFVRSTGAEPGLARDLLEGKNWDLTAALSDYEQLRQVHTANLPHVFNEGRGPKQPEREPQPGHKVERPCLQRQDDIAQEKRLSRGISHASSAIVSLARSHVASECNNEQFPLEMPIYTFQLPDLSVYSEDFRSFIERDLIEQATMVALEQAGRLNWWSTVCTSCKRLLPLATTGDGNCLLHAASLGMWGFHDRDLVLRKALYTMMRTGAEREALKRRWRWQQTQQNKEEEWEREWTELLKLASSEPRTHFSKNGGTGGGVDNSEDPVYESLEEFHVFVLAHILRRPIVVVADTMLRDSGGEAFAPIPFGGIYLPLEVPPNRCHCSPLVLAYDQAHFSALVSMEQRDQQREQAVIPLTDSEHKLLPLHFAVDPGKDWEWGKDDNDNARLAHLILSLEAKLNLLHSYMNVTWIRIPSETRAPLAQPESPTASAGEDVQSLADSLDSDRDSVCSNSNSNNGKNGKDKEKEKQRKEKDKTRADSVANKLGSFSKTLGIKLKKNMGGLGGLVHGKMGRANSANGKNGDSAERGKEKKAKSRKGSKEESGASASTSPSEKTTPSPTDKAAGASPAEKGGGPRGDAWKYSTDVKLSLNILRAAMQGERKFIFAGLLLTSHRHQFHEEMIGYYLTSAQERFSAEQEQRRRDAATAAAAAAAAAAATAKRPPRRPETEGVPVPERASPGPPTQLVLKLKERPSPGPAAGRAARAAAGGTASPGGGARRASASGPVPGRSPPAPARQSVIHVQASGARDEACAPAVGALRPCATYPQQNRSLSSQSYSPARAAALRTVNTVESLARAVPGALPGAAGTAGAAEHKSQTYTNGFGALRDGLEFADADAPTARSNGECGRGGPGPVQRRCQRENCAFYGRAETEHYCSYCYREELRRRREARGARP
Method in brief: as §1

UniProt Q9P2H5 = molecular target: T3, UniProt Q9P2H5
T3 sequence (whole entry): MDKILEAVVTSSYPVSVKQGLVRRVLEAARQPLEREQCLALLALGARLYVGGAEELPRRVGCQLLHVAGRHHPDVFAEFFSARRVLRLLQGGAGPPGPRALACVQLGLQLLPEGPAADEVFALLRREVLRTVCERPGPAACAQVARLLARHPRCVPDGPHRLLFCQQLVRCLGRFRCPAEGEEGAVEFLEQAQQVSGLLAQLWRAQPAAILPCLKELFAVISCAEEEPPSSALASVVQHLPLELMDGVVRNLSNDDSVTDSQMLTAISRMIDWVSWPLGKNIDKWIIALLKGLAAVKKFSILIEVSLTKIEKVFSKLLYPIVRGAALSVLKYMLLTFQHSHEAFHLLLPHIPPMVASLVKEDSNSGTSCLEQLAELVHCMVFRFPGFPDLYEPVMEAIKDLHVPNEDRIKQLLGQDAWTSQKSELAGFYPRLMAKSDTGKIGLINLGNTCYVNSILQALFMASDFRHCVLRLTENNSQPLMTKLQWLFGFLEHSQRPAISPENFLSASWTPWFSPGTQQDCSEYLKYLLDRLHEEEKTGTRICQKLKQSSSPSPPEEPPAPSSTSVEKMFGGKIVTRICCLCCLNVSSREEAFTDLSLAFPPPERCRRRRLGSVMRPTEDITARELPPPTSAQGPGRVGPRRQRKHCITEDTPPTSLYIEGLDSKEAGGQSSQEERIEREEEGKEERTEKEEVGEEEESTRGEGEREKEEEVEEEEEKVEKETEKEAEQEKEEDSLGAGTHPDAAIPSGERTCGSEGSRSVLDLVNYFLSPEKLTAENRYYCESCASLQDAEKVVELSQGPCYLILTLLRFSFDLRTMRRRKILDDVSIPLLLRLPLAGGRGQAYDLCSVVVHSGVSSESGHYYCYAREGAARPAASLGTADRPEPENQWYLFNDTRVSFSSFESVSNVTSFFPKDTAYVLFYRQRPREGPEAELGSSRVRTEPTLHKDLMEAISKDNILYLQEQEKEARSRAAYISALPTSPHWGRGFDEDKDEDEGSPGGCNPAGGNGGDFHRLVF
Method in brief: as §1

UniProt Q9UGI0 = molecular target: T4, UniProt Q9UGI0
T4 sequence (whole entry): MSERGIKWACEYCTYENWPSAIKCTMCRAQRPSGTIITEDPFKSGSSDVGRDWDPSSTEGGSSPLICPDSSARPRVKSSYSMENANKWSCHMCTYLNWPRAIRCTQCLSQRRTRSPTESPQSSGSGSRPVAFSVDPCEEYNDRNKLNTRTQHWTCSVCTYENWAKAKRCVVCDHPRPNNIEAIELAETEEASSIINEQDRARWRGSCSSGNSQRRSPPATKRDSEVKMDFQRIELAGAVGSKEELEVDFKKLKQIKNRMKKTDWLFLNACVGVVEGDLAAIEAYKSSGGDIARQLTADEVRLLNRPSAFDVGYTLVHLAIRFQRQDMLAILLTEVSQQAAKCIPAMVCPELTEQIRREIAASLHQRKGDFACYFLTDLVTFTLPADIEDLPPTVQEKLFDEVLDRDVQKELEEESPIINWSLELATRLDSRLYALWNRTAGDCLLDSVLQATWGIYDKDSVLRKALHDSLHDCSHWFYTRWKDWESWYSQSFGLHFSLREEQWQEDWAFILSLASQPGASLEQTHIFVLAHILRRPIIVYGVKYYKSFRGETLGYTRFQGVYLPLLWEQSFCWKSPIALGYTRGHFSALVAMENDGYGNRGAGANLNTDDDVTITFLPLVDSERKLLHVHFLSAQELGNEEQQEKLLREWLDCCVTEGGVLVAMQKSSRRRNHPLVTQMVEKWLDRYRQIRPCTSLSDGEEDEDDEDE
Method in brief: as §1

YOD1 = molecular target: T5, YOD1 (UniProt Q5VVQ6)
T5 sequence (whole entry): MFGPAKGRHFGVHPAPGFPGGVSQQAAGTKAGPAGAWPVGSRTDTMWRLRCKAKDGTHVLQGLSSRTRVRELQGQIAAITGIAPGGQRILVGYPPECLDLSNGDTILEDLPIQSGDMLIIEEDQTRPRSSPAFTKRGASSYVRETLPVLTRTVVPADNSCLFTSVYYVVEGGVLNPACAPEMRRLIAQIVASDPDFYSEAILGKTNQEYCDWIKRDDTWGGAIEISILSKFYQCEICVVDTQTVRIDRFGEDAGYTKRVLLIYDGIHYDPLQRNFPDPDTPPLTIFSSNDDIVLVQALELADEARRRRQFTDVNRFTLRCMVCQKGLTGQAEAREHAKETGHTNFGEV
Method in brief: as §1

Measured: log2 ratio of Biotin-Ahx-Ub-VS probe labelling

Sequence of USP9X (Q93008 whole entry, the tested form may be a part): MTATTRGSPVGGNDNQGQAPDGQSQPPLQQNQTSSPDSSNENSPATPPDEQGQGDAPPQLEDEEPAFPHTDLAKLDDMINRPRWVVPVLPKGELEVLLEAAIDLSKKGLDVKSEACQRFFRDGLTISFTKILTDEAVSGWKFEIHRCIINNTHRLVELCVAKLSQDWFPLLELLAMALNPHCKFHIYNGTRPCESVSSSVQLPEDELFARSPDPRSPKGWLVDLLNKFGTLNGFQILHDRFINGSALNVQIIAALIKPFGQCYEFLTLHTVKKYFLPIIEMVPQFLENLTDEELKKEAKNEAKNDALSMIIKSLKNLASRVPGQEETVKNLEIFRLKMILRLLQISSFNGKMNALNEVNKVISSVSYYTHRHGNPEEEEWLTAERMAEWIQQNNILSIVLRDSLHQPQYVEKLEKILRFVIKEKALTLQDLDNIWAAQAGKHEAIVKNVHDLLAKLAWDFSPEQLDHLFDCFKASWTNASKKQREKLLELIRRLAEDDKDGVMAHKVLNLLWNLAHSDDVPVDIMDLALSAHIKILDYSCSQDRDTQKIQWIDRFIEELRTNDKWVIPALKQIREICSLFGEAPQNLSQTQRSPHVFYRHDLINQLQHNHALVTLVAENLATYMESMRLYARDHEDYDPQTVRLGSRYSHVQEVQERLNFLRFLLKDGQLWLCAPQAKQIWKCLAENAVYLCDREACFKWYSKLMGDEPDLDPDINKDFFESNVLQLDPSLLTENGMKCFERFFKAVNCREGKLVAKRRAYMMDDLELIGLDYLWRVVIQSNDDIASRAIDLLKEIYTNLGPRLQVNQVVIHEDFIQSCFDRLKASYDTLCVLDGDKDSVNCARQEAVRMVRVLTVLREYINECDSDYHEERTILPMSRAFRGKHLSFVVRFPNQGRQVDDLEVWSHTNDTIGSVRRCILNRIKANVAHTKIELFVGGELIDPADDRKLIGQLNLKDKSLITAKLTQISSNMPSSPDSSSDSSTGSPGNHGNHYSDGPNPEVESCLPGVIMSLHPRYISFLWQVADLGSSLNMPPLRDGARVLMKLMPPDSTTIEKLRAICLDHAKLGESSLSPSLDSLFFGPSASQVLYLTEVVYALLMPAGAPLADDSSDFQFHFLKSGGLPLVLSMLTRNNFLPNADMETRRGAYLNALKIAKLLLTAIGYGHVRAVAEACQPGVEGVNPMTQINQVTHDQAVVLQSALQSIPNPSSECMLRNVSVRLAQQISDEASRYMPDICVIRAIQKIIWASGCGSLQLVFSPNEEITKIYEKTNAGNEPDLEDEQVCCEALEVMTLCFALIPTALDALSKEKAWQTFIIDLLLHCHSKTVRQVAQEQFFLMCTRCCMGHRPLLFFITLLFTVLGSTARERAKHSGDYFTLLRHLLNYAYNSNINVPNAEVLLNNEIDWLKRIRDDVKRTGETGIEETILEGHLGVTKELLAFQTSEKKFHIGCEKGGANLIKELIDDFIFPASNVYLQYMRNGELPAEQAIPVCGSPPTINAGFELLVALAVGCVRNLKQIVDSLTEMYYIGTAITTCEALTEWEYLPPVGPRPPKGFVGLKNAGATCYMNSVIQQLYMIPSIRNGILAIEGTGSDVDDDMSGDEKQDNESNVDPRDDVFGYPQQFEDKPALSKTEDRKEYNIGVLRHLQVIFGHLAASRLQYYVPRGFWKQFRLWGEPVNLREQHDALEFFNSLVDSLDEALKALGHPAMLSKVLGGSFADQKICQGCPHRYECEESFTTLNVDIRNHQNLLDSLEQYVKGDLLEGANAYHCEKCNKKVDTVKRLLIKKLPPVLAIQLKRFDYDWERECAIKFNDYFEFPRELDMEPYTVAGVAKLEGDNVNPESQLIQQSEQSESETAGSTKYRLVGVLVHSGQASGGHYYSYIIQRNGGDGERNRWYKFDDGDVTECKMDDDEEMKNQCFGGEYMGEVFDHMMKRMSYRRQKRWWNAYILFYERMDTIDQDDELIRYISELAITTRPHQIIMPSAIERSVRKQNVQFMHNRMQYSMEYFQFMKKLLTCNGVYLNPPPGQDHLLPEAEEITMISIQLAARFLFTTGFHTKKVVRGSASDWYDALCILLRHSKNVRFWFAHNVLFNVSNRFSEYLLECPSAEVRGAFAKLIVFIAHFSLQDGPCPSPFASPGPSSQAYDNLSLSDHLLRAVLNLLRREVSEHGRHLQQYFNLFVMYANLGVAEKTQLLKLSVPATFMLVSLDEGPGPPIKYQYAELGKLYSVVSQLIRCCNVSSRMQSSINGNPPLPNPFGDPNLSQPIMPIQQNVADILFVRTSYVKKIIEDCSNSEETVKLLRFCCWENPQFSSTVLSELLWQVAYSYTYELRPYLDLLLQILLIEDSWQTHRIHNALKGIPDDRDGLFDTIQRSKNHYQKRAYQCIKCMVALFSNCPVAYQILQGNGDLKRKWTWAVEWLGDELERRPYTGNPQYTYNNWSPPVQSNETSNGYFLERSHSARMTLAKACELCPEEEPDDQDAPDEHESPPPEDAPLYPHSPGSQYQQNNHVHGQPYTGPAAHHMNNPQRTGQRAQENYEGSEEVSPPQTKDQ

Cl.O=C(CCl)NCCN1CCc2ccccc21
inactive: USP9X -0.798 | UniProt O00487 -0.255 | UniProt O00507 -0.631 | UniProt P51784 -0.722 | UniProt Q5T2D3 -0.805 | UniProt Q8TE49 -0.934 | UniProt Q9P2H5 -0.844 | UniProt Q9UGI0 -0.971 | YOD1 -0.814

From the supplement of paper PMC11732987, “Enantioselective OTUD7B fragment discovery through chemoproteomics screening and high-throughput optimisation” (Communications Chemistry, 2025)
